# The list is not random: actives were taken first. Their share in the collection is about 19%.
# IL-1B inflam inh: inhibitors of inflammasome signaling (IL-1 beta secretion) | 4.7% of 360,000 active | activity change, % at 57.5 µM | THP-1 LPS/ATP IL-1B secretion, AlphaLISA, 16 h; hits give low values; in the data active = activity change below about -50%; inconclusive = mostly about -30% to -49%; also: % is scaled to controls: 0 for no effect and ±100 for the full control effect
#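 THP-1 cells pretreated 1 hr with compounds (up to 57.5 uM final), then stimulated with LPS (250 ng/mL final) plus ATP (1.25 mM final); secreted IL-1B measured by AlphaLISA after 16 hr, decreased signal indicating inhibition.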
# Chronic BCR inh: inhibitors of chronic active B-cell receptor signaling. AID 493014. Potency, µM (top dose mostly 46.1 µM), without a hit: at the highest dose activity change, negative = inhibition, most hits filed as inhibitors. ABC-DLBCL IkBa-CBG/CBR reporter, luminescence ratio, 4 h. 0.05% of 340,000 active; active = well fitted inhibition curve with a large enough effect in the signal ratio, with a control signal flat, not every such curve was filed as active; inconclusive = small, poorly fitted or top-dose-only effect, or effect the other way, or a change in a side signal; the % refers to the signal ratio;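 also: potency is read from the fitted curve at half-maximal effect; plate controls were basal doxycycline-induced cells for no effect and cells given 10 µM MG132 for full effect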
#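 Cell line TMD8 (human ABC DLBCL), stably expressing tet-inducible CBG68-IkBa fusion and CBR; IMDM/0.5% FBS; cpd up to 46 uM; dox induction, 4 h, 37C/5% CO2; dual luminescence; green/red ratio; MG132 control.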
# MCF10A rerep: induces DNA re-replication in MCF 10a normal breast cells; MCF 10A DNA re-replication, Hoechst nuclear intensity, 48 h; Potency, µM (series often up to 46.1 µM), without a hit: top-dose activity, positive = re-replication, hits mostly activators; 2.9% of 350,000 active; AID 624296; also: potency is read from the fitted curve at half-maximal effect; % of control where 0% means no effect; nearly all actives have a fitted effect of over 50% in size
# SW480 rerep: inducers of DNA re-replication in SW480 colon cancer cells | SW480 DNA re-replication, Hoechst DNA content imaging, 48 h | AID 624297 | Potency, µM (series often up to 46.1 µM), for the others: at the highest dose re-replication activation, actives largely listed as activators | 1.8% of 340,000 active; also: potency is read from the fitted curve at half-maximal effect; % of control where 0% means no effect; nearly all actives have a fitted effect of over 55% in size
#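 Compounds, transferred as 23 nL by pin tool, were incubated with cells for 48 hr; DNA content per nucleus was then quantified by Hoechst staining and fluorescence plate imaging.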
# DT40 TDP1 CPT: growth inhibition of DT40 Tdp1-/-;hTDP1 cells with camptothecin (screen for TDP1 inhibitors) | chicken DT40 Tdp1-/-;hTDP1 cells + 20 nM CPT, ATP luminescence, 48 h | AID 686979 | 12% of 420,000 active | Potency, µM (top dose mostly 46.2 µM), without a hit: top-dose activity change, negative = growth inhibition, hits mostly inhibitors; also: potency is read from the fitted curve at half-maximal effect; % is scaled to controls: 0 for no effect and ±100 for the full control effect; nearly all actives have a fitted effect of over 55% in size
#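 Chicken DT40 Tdp1-/- cells stably complemented with human TDP1 were seeded at 400 cells/well in medium containing 20 nM camptothecin, exposed to pin-transferred compounds, and grown at 37 °C for at least 48 hr. Viability was read as ATP luminescence.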
# TDP1 cell noCPT: qHTS for Inhibitors of human tyrosyl-DNA phosphodiesterase 1 (TDP1): qHTS in cells in absence of CPT; 15% of 420,000 active; DT40 Tdp1-/- hTDP1 cells, no CPT, ATP luminescence, 48 h; Potency, µM (series often up to 46.2 µM), inactives show at the highest dose activity change, negative = growth inhibition, most hits filed as inhibitors; also: potency is read from the fitted curve at half-maximal effect; % is scaled to controls: 0 for no effect and ±100 for the full control effect; nearly all actives have a fitted effect of over 55% in size
#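 Seeded 400 DT40-hTDP1 cells/well (vehicle DMSO, no 20 nM CPT); pinned compounds; ≥48 hr at 37 °C; CellTiter-Glo luminescence as viability measure.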
# * = called active by the depositor; ? = inconclusive; · = no result shown. Unless noted, calls follow the shape of the dose curve; as a rule, active = well fitted curve in the direction sought with a large enough effect; inconclusive = small, poorly fitted or top-dose-only effect, or another doubt; inactive = no such curve, though single readings can be large; an effect the other way counts as inactive or inconclusive.
SMILES,IL-1B inflam inh,Chronic BCR inh,MCF10A rerep,SW480 rerep,DT40 TDP1 CPT,TDP1 cell noCPT
CN(C)c1ccc(C(CNC(=O)c2ccc(C#N)cc2)c2c[nH]c3ccccc23)cc1 (stereo not given),?,-1.1%,19.2%,6.8%,?,20.6µM*
CCOC(=O)c1sc(=NC(=O)c2ccc(OC)c(OC)c2)n(C)c1C,3.4,1.2%,-3.7%,2.1%,-4.1%,-24.9%
COc1ccc(OCC(=O)NCC(c2ccc(OC)cc2)N2CCOCC2)cc1 (stereo not given),·,·,·,·,-14.8%,?
O=C(c1cc(C(=O)N2CCOCC2)c2nc3ccccc3n2c1)c1ccccc1O,-0.1,?,-1.4%,-5.0%,?,?
CCc1ccc(-c2cc(C)no2)cc1S(=O)(=O)NCc1ccco1,19.1,1.5%,?,20.3%,20.6µM*,?
Cc1c(CC(=O)N[C@H](C(=O)O)C(C)C)c(=O)oc2cc3c(cc12)CCC(C)(C)O3,15.6,-0.9%,-3.3%,-13.5%,?,23.1µM*
N#Cc1ccccc1S(=O)(=O)N1CCN(C(=O)c2cn(-c3ccccc3)nc2-c2cccnc2)CC1,-25.9,?,4.0%,-24.0%,-2.0%,-18.6%
CCSc1ncc(Cl)c(C(=O)Nc2nc3ccc(Cl)cc3s2)n1,·,·,·,·,-5.5%,-24.2%
CCOc1ccc(NC(=S)NC(=O)/C=C/c2ccc(OC)c(OC)c2)c([N+](=O)[O-])c1,-13.5,?,16.5%,-1.6%,?,?
O=C(CSc1ccc(-c2ccc3c(c2)OCO3)nn1)Nc1nccs1,6.7,-1.0%,?,0.8%,-22.8%,?
COc1ccc(-c2c(-c3ccccc3OC)oc3ccccc23)cn1,16.1,15.3%,16.4µM*,-4.0%,?,?
CCc1nc(N=Nc2c(O)[nH]c3ccccc23)c2c3c(sc2n1)CCC3,-24.6,?,2.9%,0.3%,13µM*,16.4µM*
COc1cc(/C=C2/C(=O)NN(c3cccc(C)c3)C2=O)ccc1OC(=O)c1ccco1,-68.9*,15.7%,?,-45.4%,?,?
C/C(=N\NC(=O)c1ccccc1C)c1cccnc1,-5.8,?,-2.5%,27.1%,4.0%,-0.7%
COc1ccccc1N1CCN(CC(=O)c2c(C)[nH]c3ccccc23)CC1,-8.0,1.2%,?,-0.3%,?,?
Cc1ccc(S(=O)(=O)N2CC3(O)CN(C(=O)OC(C)C)N(C(=O)OC(C)C)CC3(OC(=O)Nc3c(C)noc3C)C2)cc1 (stereo not given),-16.1,·,·,·,?,?
COc1ccc(CCN(C)c2ccc(C(N)=O)cc2[N+](=O)[O-])cc1OC,-20.3,1.5%,-0.9%,8.1%,29.1µM*,-14.9%
CCOC(=O)c1c(NC(=O)CSc2nc(C)cc(C)c2C#N)sc(C(C)=O)c1C,11.7,0.1%,?,?,9.2µM*,7.31µM*
N#CC1=C(SCC(N)=O)NC2=C(C(=O)c3ccccc32)C1c1ccc(Cl)cc1 (stereo not given),-51.7*,3.1%,?,15.5%,29.1µM*,16.4µM*
COCCCNC(=O)CN1C(=O)COc2ccc(S(=O)(=O)N3CCCC3)cc21,·,·,·,·,2.4%,5.9%
Cc1ccc(NC(=O)CSCC(=O)Nc2nnc(C)s2)cc1,12.1,-14.3%,1.2%,-10.8%,-2.4%,-7.6%
CCc1ccc(CN2CCC(Oc3ccc(C(=O)N4CCCC4)cc3)CC2)cc1,-0.3,-1.5%,?,4.1%,18.4µM*,?
CCCCCC(=O)N1C[C@@H](n2cc(-c3ccc(F)cc3)nn2)[C@H](O)C[C@@H]1c1ccc(C)cc1,-19.9,·,·,·,13µM*,8.2µM*
COc1ccc(C2C(C(=O)O)CCC(=O)N2c2ccc(C)cc2)cc1OC (stereo not given),9.3,5.1%,-7.5%,-16.5%,0.0%,1.4%
CCN(CC)S(=O)(=O)c1cc(NC(=O)CNc2cccc(S(=O)(=O)N3CCCC3)c2)ccc1C,?,2.4%,26.1%,-1.6%,3.26µM*,2.59µM*
SMILES,IL-1B inflam inh,Chronic BCR inh,MCF10A rerep,SW480 rerep,DT40 TDP1 CPT,TDP1 cell noCPT
O=C(CNc1cccc(S(=O)(=O)N2CCCCC2)c1)Nc1cccc(F)c1,-5.5,10.0%,?,10.7%,-27.1%,?
Cc1ccc(F)c(S(=O)(=O)NC(=O)C2(C)CCN2C(=O)Cc2cccs2)c1 (stereo not given),-4.2,·,·,·,-1.5%,-14.3%
O=C(c1sc2cc(F)ccc2c1Cl)N1CCN(c2cccc(Cl)c2)CC1,9.5,8.7%,?,-6.5%,?,?
CCOC(=O)c1ccc(S(=O)(=O)N2CCC(C(=O)OCC)CC2)cc1,8.1,-6.5%,0.8%,5.3%,-3.0%,-19.3%
CCOC(=O)Cc1csc(-n2sc3ccccc3c2=O)n1,22.7,-3.4%,?,20.4%,5.17µM*,11.6µM*
CCn1cc([N+](=O)[O-])c(C(=O)N2N=C(c3ccc(Cl)c(Cl)c3)CC2c2ccccc2O)n1 (stereo not given),-85.1*,?,?,?,?,?
CC(Sc1nnc2ccccn12)C(N)=O (stereo not given),23.7,0.1%,0.1%,-2.2%,1.0%,0.3%
Cc1ccc(OCc2cc(=O)n3cc(C)sc3n2)c(C)c1,·,·,·,·,-0.6%,11.7%
CC1CCN(S(=O)(=O)CCNC(=O)c2ccccc2)CC1,-2.2,1.1%,8.0%,-3.6%,0.4%,1.4%
Cc1ccc(C(NC(=O)C2CCCCC2)c2c(O)ccc3ccccc23)cc1 (stereo not given),-11.2,?,4.0%,-17.8%,16.4µM*,20.6µM*
CCOC(=O)c1ccc(S(=O)(=O)NCC(c2ccc(N(C)C)cc2)c2c[nH]c3ccccc23)cc1 (stereo not given),3.4,?,0.4%,-3.0%,?,?
COc1ccccc1Nc1c2c(nc3ccc(NC(=O)c4cccc(F)c4)cc13)CCCC2,·,·,·,·,5.8µM*,2.59µM*
CCN1CCN(C(=O)CCc2nnc3ccc(N4CCN(c5cccc(OC)c5)CC4)nn23)CC1,-15.9,-3.7%,0.3%,-1.8%,-15.1%,-21.7%
Cc1cccc(-n2c3nc(=O)[nH]c(=O)c-3cc3cc([N+](=O)[O-])ccc32)c1,-100.6*,11.6µM*,?,?,4.61µM*,-113.3%
CCOC(=O)C1=C(C)NC(C)=C(C(=O)OCC)C1c1ccc([N+](=O)[O-])s1,3.8,?,?,0.8%,14.6µM*,10.3µM*
Cc1cc(C)nc(SCC(=O)N2CCc3ccccc32)n1,-8.6,·,-14.9%,-15.8%,-15.5%,-4.1%
Cc1ccc2nc(-c3ccc(C)s3)c(Nc3ccc4c(c3)OCCO4)n2c1,·,·,·,·,23.1µM*,?
COc1ccccc1-c1nc2ccccc2c(=O)n1O,10.9,4.8%,12.6%,-3.7%,2.4%,-12.1%
Fc1ccc2nc(C3CCCCN3Cc3nc(CC4CC4)no3)[nH]c2c1 (stereo not given),-64.9*,3.1%,12.1%,-2.0%,-4.7%,?

# High-throughput results from PubChem.
